# Screens from PubChem BioAssay.
# TGFb SMAD3 inh – qHTS for Inhibitors of TGF-b; HepG2 CAGA-GFP TGF-b/SMAD3 reporter, GFP fluorescence, 18 h; TGF-beta stimulated, 500 pg/mL final; Potency, µM (highest dose often 46.1 µM), for the others: at the highest dose activity, negative = inhibition, hits mostly inhibitors; actives 1.2% (n = 410,000); also: % is scaled to controls: 0 for no effect and ±100 for the full control effect; nearly all actives have a fitted effect of over 65% in size
#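 Inhibition of TGF-beta-driven CAGA-GFP reporter expression in HEPG2 cells is measured by cellular GFP fluorescence after 18 h stimulation with 500 pg/mL recombinant TGF-beta in 1% FBS medium at 37 degrees C.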
# HT1080NT lethal – qHTS for induction of synthetic lethality in tumor cells producing 2HG: qHTS for the HT-1080-NT fibrosarcoma cell line. HT-1080-NT fibrosarcoma viability, CellTiter-Glo ATP luminescence, 48 h. Potency, µM (series often up to 46.1 µM), without a hit: at the top dose activity, negative = less viability, hits mostly cytotoxic. actives 1.6% (n = 360,000). AID 686970, 2013;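 also: NT is the 2HG producing partner of a matched IDH1 knockdown line; 0% = DMSO-treated cells and -100% = media-only wells without cells; nearly all actives have a fitted effect of over 55% in size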
#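 Viability of the 2HG-overproducing fibrosarcoma line after 48 hours of compound exposure at 37 degrees C was determined by luminescence with CellTiter-Glo, and concentration-effect curves were then fitted and categorized.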
# HT1080 IDH1KD tx – qHTS for induction of synthetic lethality in tumor cells producing 2HG: qHTS for the HT-1080-IDH1KD cell line; AID 686971, 2013; actives 2% (n = 360,000); HT-1080 IDH1 knockdown viability, ATP luminescence, 48 h; Potency, µM (series often up to 46.1 µM), for inactives: at the highest dose activity, negative = toxicity, hits mostly cytotoxic;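 also: 0% = DMSO wells and -100% = cell-free medium wells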
#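 Assay cells: HT-1080 with IDH1 knockdown, 750 per well, RPMI/5% FBS. Exposure: 48 h at 37 °C following 2 h pre-incubation. Read: CellTiter-Glo luminescence; fitted concentration-response, curve class assigned.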
# DT40 TDP1 no CPT – qHTS for Inhibitors of human tyrosyl-DNA phosphodiesterase 1 (TDP1): qHTS in cells in absence of CPT. DT40 Tdp1-/- hTDP1 cells, no CPT, ATP luminescence, 48 h. Potency, µM (highest dose often 46.2 µM), inactives show at the highest dose activity change, negative = growth inhibition, actives largely listed as inhibitors. actives 15% (n = 420,000). AID 686978, 2013; also: % is scaled to controls: 0 for no effect and ±100 for the full control effect; nearly all actives have a fitted effect of over 55% in size
#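 A cellular qHTS used chicken DT40 cells lacking endogenous Tdp1 but carrying stably transfected human TDP1. Compounds were applied without camptothecin, and cell growth kinetics were judged by ATP-dependent luminescence after ≥48 hr.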
# TDP1 cell CPT – qHTS for Inhibitors of human tyrosyl-DNA phosphodiesterase 1 (TDP1): qHTS in cells in presence of CPT | Potency, µM (doses to about 46.2 µM), for inactives: at the top dose activity change, negative = growth inhibition, usual class: inhibitors | actives 12% (n = 420,000) | chicken DT40 Tdp1-/-;hTDP1 cells + 20 nM CPT, ATP luminescence, 48 h | AID 686979, 2013; also: % is scaled to controls: 0 for no effect and ±100 for the full control effect; nearly all actives have a fitted effect of over 55% in size
#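 Chicken DT40 Tdp1-/- cells complemented with human TDP1, 400 cells/well, exposed to compounds plus 20 nM camptothecin for at least 48 h at 37 C; viability read as ATP content by CellTiter-Glo luminescence.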
# HepG2 viability – qHTS for Inhibitors of TGF-b: Cytotox Counterscreen; HepG2 CAGA-GFP viability, ATP luminescence, 18 h; Potency, µM (highest dose often 46.1 µM), without a hit: top-dose activity change, negative = cytotoxicity, usual class: cytotoxic; actives 0.76% (n = 410,000); AID 588856, 2011
#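 CellTiter-Glo luminescence gave cytotoxicity after 18 hours at 37 degrees C. The cells were HepG2 CAGA-GFP in 1% FBS DMEM, stimulated with 500 pg/mL TGF-beta after compound addition. %Activity was normalised to no-cell wells (complete cell-killing) and DMSO (no toxicity), and curves were fitted and classified.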
# Numbers without * were called inactive; ? = inconclusive; · = no result given; [ ] = dose if it differs, or a comment. In the library only some 17% were active in any assay of this set; here they are far more common. Calls follow the shape of the dose curve; as a rule, active = well fitted curve in the direction sought with a large enough effect; inconclusive = small, poorly fitted or top-dose-only effect, or another doubt; inactive = no such curve, though single readings can be large; an effect the other way counts as inactive or inconclusive. Potency is read from the fitted curve at half-maximal effect.
SMILES,TGFb SMAD3 inh,HT1080NT lethal,HT1080 IDH1KD tx,DT40 TDP1 no CPT,TDP1 cell CPT,HepG2 viability
COc1ccc(C(NC(=O)C2CCN(CCOc3ccc(F)cc3)CC2)c2cccs2)cc1 (centres undefined),-1.3%,?,?,?,?,-40.3%
NS(=O)(=O)c1ccc(CCNCc2ccccc2OCc2ccc(Cl)cc2)cc1,?,23.1µM*,14.6µM*,?,23.1µM*,-91.2%
O=C(Nc1ccccc1)c1cccc2c(-c3cccnc3)coc12,2.2%,14.1%,15.4%,14.6µM*,20.6µM*,-28.3%
COc1ccc2c(c1OC)C(=O)N1N=C(c3ccc(F)cc3)CC21 (centres undefined),11.1%,-2.0%,2.1%,16.4µM*,?,-2.9%
CCOC(=O)c1ccc(Nc2sc(C(=O)c3cccc([N+](=O)[O-])c3)c(N)c2C#N)cc1,-0.7%,-17.9%,?,0.731µM*,1.03µM*,-17.6%
Cc1ccc(S(=O)(=O)N2[C@@H](CCO)OC[C@H]2C(C)C)cc1,·,9.6%,7.5%,?,-3.3%,·
O=C(O)c1ccccc1[O-].O=C(O)c1ccccc1[O-].[Zn+2],·,·,·,0.1%,-5.8%,·
CN1CCN(c2ccc(S(=O)(=O)N3CCCCC3)cc2NC(=O)COc2cccc(Cl)c2)CC1,13.9%,-5.0%,-2.2%,?,?,-12.3%
Cc1cc(C)n(CCc2nc(-c3ccc(C(C)(C)C)cc3)cs2)n1,?,-5.5%,-9.8%,11.6µM*,23.1µM*,-32.7%
O=C(CN1CCc2ccccc2C1)Nc1cc(S(=O)(=O)N2CCOCC2)ccc1N1CCCC1,4.4%,4.9%,7.3%,?,14.6µM*,-5.3%
Cc1cccc(NC(=O)C(=O)NCC2CCCN2S(=O)(=O)c2ccccc2)c1 (centres undefined),0.0%,1.2%,-2.8%,10.3µM*,14.6µM*,-15.8%
COc1ccc(OC)c(NC(=O)Nc2ccc(O)c3ccccc23)c1,?,?,?,4.61µM*,2.59µM*,-24.2%
COc1ccc(/C=C/C(=O)Nc2ccc3nc(N4CCCCC4)cc(C)c3c2)cc1OC,12.6µM*,·,·,2.59µM*,2.91µM*,-92.9%
O=C(NCCc1ccccn1)c1nc(Cn2ccc([N+](=O)[O-])n2)no1,0.6%,7.2%,1.1%,-4.3%,1.3%,2.0%
N#C/C(=C\Nc1ccc2cn[nH]c2c1)c1nc(-c2ccc(Cl)cc2)cs1,14.3%,18.4µM*,14.6µM*,23.1µM*,?,-21.3%
CCCOc1ccc2c(c1)C(=NN=C(N)N)c1cc(OCCC)ccc1-2,?,?,?,23.1µM*,25.9µM*,-104.0%
CCOc1ccccc1CNC(=O)c1ccc(Cn2c(SCc3ccccc3)nc3cccnc32)cc1,?,·,·,?,?,-17.7%
Cc1ccc(S(=O)(=O)N2CCC(=O)N(C(COCc3cccc(Cl)c3)Cc3ccccc3)CC2)cc1 (centres undefined),3.4%,-0.1%,-8.0%,18.4µM*,-90.9%,7.8%
O=C(CC1SC2=NCCN2C1=O)Nc1ccc(Cl)cc1 (centres undefined),3.7%,4.4%,-2.7%,1.9%,-18.0%,-1.5%
Cc1c(C)n(C)c2ccc(C(=O)NCc3cccc(F)c3)cc12,0.0%,·,·,16.4µM*,23.1µM*,-2.7%
COc1ccc(C(=O)N/C(=C\c2cn(C)c3ccccc23)C(=O)OCCN(C)C)cc1,-5.8%,-18.5%,-13.9%,-4.2%,-2.7%,-2.3%
O=C(CN1C(=O)NC2(CCCC2)C1=O)OCC(=O)c1cccc(Cl)c1,-3.7%,4.6%,-4.2%,-25.0%,6.0%,-1.7%
Cc1ccc(-c2cn3cccc(C)c3n2)cc1NS(=O)(=O)c1ccccc1,-3.0%,·,·,16.4µM*,25.9µM*,-17.3%
COc1ccccc1/C=N/n1c(N)c(C(=O)NC2CCCCC2)c2nc3ccccc3nc21,-20.4%,-4.0%,1.5%,?,?,-17.9%
COc1ccc(NC(=O)CCN2CCN(c3ccccc3F)CC2)c(OC)c1,0.7%,24.4%,13.5%,-16.7%,-0.9%,-15.1%
SMILES,TGFb SMAD3 inh,HT1080NT lethal,HT1080 IDH1KD tx,DT40 TDP1 no CPT,TDP1 cell CPT,HepG2 viability
COc1ccc(NC(=S)NNC(=O)COc2ccc(Cl)cc2Cl)cc1,-8.6%,1.3%,-7.2%,20.6µM*,?,-34.8%
COc1ccc(NC(=O)CCN2CCN(C/C=C/c3ccccc3)CC2)cc1,-15.4%,1.1%,0.3%,?,-29.4%,-60.9%
COc1cc(/C=N/NC(=S)NCc2ccccc2)ccc1OCC#N,-12.0%,-7.1%,-10.5%,23.1µM*,20.6µM*,11.1%
CN(C)c1ccc(C=C2C(=O)c3ccccc3C2=O)cc1,-2.0%,·,·,-20.5%,-5.5%,-12.2%
O=C(COc1ccc(Br)cc1)Nc1cc(S(=O)(=O)N2CCCCC2)ccc1N1CCCCC1,6.7%,12.8%,13.5%,?,?,9.1%
CCCCC1CCC(c2ccc(C(N)=O)cc2)CC1 (centres undefined),-9.5%,14.3%,10.5%,2.3%,-0.9%,2.6%
N#CC1=C(N)N2C(=C(C#N)C1c1cccc(Br)c1)Nc1ccccc12 (centres undefined),3.16µM*,?,?,3.26µM*,3.66µM*,-50.2%
Cc1nc2c(Br)c3nc(C(F)(F)F)[nH]c3c(Br)c2[nH]1,-6.5%,1.3%,-1.7%,-20.1%,-5.6%,4.6%
CCN(CC)S(=O)(=O)c1ccc2c(c1)C(=NO)c1cc(S(=O)(=O)N(CC)CC)ccc1-2,?,18.4µM*,7.31µM*,2.31µM*,2.31µM*,-54.7%
CC1CCCCN1S(=O)(=O)c1ccc(S(=O)(=O)N2CCN(C)CC2)cc1 (centres undefined),32.9%,5.2%,20.9%,-6.6%,-0.8%,20.0%
